# Experimental data reported in PubChem BioAssay AID1813 (Broad Institute, 2009).
# In all, about 300,000 compounds went through this assay and about 2,500 (0.83%) were called active. The full list was thinned out, with actives kept by preference. Values without a mark were called inactive. No stated cut-off is given here; in the data, active means inhibition above about 60%; inconclusive means no clear call, values can overlap the other calls; inactive means below that.
# Assay: MLPCN primary screen, SNCA 5' untranslated region (AID 1813);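 further: H4 neuroglioblastoma cells stably carrying SNCA 5'UTR luciferase fusion; 0% = DMSO wells and 100% = positive control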
# Conditions: alpha-synuclein 5'UTR reporter, inhibitor activity; active compounds read high; tested at 7.5 µM
row,SMILES,inhibition
1,CCOc1ccc(-c2cc(C)[n+](CCN(CC)CC)c(-c3ccc(OCC)cc3)c2)cc1,95.2% (active)
2,COc1cccc(-c2nc3ccc(N4CCN(C)CC4)cc3[nH]2)c1,68.9% (active)
3,CNP1(NC)=Nc2nn(-c3ccccc3)c(N)c2C(c2ccccc2)=N1,9.19%
4,CN(C)c1ccc(/C=C2\CC3C4CC=C5CC(O)CCC5(C)C4CCC3(C)C2=O)cc1 (stereo not given),8.56%
5,CSc1nc2ccc(C)cc2c(=O)n1-c1cccnc1,-1.34%
6,Cc1cccc(NC(=O)N2CC3CC(C2)c2cccc(=O)n2C3)c1 (stereo not given),13.7%
7,CC(C)n1c(=O)c(C=Nc2ccc(Br)cc2)c(O)n(Cc2ccco2)c1=O,-1.22%
8,O=C1/C(=C\c2ccc3c(c2)OCO3)N2CCC1CC2,17.4%
9,CN1CCN(c2cc(N3CCNCC3)ccc2[N+](=O)[O-])CC1,9.3%
10,CCCCCCCCCCCCn1ccc(=N)cc1,104% (active)
11,CCN(N=Nc1nonc1OC)c1nonc1OC,-2.32%
12,COc1ccc2c(c1O)-c1cccc3c1[C@@H](C2)N(C)CC3,-3.62%
13,Cc1nc2ccc(N3CCN(C)CC3)cc2nc1C,-72%
14,Cc1cccc2c(CCN)c[nH]c12,10.6%
15,c1cc2c(cc1CCNC1CCCCCC1)OCO2,2.86%
16,Cc1c(Oc2cc(NN3CCCCC3)c([N+](=O)[O-])cc2[N+](=O)[O-])cccc1[N+](=O)[O-],15.3%
17,Cc1ccc(P(=S)(c2ccc(C)o2)N2CCOCC2)o1,-9.28%
18,O=C(OCCN1CCOCC1)C1(c2ccccc2)CCCC1,1.68%
19,Cc1ccc(Cn2c(C)c3cnn(CC(=O)N4CCC5(CC4)OCCO5)c(=O)c3c2C)cc1,12%
20,c1cc2c(cc1[C@H]1OC[C@H]3[C@@H]1CO[C@@H]3c1ccc3c(c1)OCO3)OCO2,72.8% (active)
